# According to PubChem BioAssay AID1851 (National Center for Advancing Translational Sciences (NCATS), 2009):
# Where “and” joins values, the source holds several entries; their conditions need not be identical. Equal entries are not always repeated. The whole screen tested about 16,000 compounds, of which about 4,000 (25%) were called active. Not shown: some 26% with an inconclusive outcome. Only a sample is shown. Unmarked numbers belong to inactive results. Calls come from the whole dose curve; as a rule, active = well fitted curve in the direction sought with a large enough effect; inconclusive = small, poorly fitted or top-dose-only effect, or effect the other way; inactive = no such curve, though single readings can be large or run the other way.
# Biological target: Cytochrome P450 2C9 (Homo sapiens) (UniProt P11712)
# Sequence (P11712 whole entry, looked up): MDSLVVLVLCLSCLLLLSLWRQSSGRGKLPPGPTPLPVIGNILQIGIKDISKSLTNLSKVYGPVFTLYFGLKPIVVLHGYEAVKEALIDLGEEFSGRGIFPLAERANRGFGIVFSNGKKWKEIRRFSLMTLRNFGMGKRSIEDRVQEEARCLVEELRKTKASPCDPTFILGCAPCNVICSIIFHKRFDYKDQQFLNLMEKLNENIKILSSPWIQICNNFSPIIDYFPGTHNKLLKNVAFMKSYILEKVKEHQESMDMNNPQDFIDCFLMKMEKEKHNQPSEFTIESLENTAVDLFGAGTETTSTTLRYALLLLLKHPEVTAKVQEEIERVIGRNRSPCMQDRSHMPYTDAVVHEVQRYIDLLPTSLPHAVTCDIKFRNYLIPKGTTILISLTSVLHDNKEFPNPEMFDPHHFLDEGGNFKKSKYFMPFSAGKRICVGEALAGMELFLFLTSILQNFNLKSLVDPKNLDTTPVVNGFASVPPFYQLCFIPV
# Test: Cytochrome panel assay with activity outcomes
# Conditions: recombinant CYP, pro-luciferin dealkylation, luminescence, p450-cyp2c9; series mostly up to 57.1 µM
# % is set by controls: 0 for no effect and ±100 for the full control effect.
Compound,AC50,"activity, negative = inhibition"
CC(C)(C)C1CCC(OCC(O)CN2CCN(c3ccccc3)CC2)CC1 (stereo not given),inactive,–
COc1ccccc1N1CCN(CCCCN2C(=O)c3ccccc3C2=O)CC1,inactive,–
O=S(=O)(c1ccccc1)N1CCC2(CCCN(c3ccccn3)C2)CC1,1 µM (active),–
Cc1noc(C)c1C(=O)N1CCC2(CCN(C(=O)Nc3ccccc3)CC2)CC1,inactive,–
c1ccc(-n2ncc3c(NCCCN4CCOCC4)ncnc32)cc1,inactive,–
C[C@](N)(Cc1ccc(O)c(O)c1)C(=O)O,inactive,–
CCC#CCOCC(=O)Nc1ccccc1,inactive,–
COc1ccc(-c2nc3cnc(N4CCN(C)CC4)nc3n(Cc3cccs3)c2=O)cc1,inactive,–
O=C(SCc1cccc2ccccc12)c1ccc(Cl)cc1,–,-1.66% [at 11.4 µM]
S=C(Nc1ccccc1)Nc1ccc(OCc2ccccc2)cc1,inactive,–
Cc1c(/N=C/c2ccco2)n(Cc2ccccc2)c2ccccc12,14.1 µM (active),–
COCCCNC(=O)/C=C/c1ccc(Cl)cc1,inactive,–
Cc1cnc(CNc2nc(-c3ccc(N(C)C)cc3)nc3ccccc23)cn1,–,-14.7% [at 2.29 µM]
O=S(=O)(NCc1cc(-c2ccccc2)no1)c1ccc(Cl)cc1,inactive,–
Cc1nc(SCC(=O)Nc2ccc3c(c2)OCCO3)c2oc3ccccc3c2n1,2 µM (active),–
N[C@H](C(=O)O)[C@H](OCc1ccccc1)C(=O)O,10 µM (active),–
CC(=O)Nc1ccc(-c2cc(C(=O)O)c3cc4ccccc4cc3n2)cc1,–,4.42% [at 11.4 µM]
Cc1ncc2c(c1O)COP(=O)(O)OC2,inactive,–
O=C(Nc1ccccc1)N1CCCC2(CCN(S(=O)(=O)c3ccccc3)CC2)C1,10 µM (active),–
Cc1ccc(C(C(=O)NCc2ccco2)N(C(=O)CNC(=O)c2cccs2)c2ccc(C)cc2)cc1 (stereo not given),inactive,–
O=C(OC1CCN(c2ccc([N+](=O)[O-])cc2)CC1)c1ccccc1,0.631 µM (active),–
c1ccc2cc(Sc3ncnc4c3oc3ccccc34)ccc2c1,10 µM (active),–

Compound,AC50,"activity, negative = inhibition"
O=C(O)c1ccc2c3c1cccc3c(=O)n1c3ccccc3nc21,0.158 µM (active),–
O[C@H](COc1ccccc1)CN1CCCCC1,–,9.06% [at 11.4 µM]
Cn1c(=O)[nH]c(=O)c2c1nc(CN1CCOCC1)n2Cc1ccccc1,inactive,–
O=C(O)[C@@H]1[C@@H](C(=O)NCc2cccnc2)[C@@H]2C=C[C@@H]1O2,–,0.756% [at 11.4 µM]
Cc1cc(-c2ccc(/C=N/n3cnnc3)o2)c([N+](=O)[O-])cc1C,2.51 µM (active),–
C#CCCCO/N=C1/C[C@@H](O)[C@@H](O)[C@@H]2[C@@H]3C(=O)N(C[C@@H]4CCCO4)C(=O)[C@H]3CC[C@@H]12,–,16.1% [at 11.4 µM]
CC(C)Cn1c(=O)n(C)c(=O)c2[nH]cnc21,inactive,–
COCCn1c(=O)c(-c2ccc(OC)cc2)nc2cnc(Oc3cccc(Cl)c3)nc21,0.631 µM (active),–
CCOc1nc(NC(C)C)nc(NC(C)C)n1,inactive,–
CCCOc1ccc(CSC(CC(=O)O)C(=O)O)cc1 (stereo not given),inactive,–
C/C(=N/O)c1ccc2cc(Br)c3ccccc3c2c1,–,-8.36% [at 11.4 µM]
c1nc(NC2CCNCC2)c2cc(-c3ccoc3)ccc2n1,–,-8.97% [at 2.29 µM]
CCCOc1ccc(-c2nc(N)n[nH]2)cc1,inactive,–
CCN(CC)c1ccc(NC(=O)CSc2nnc3nc(C)cc(C)n23)cc1,inactive,–
Oc1ccccc1CNCc1ccccc1O,–,-4.69% [at 11.4 µM]
CC(=O)C[C@H](O)[C@@H](NC(=O)OC(C)(C)C)C(C)C,–,-4.41% [at 11.4 µM]
COc1cccc(Cn2c(=O)cnc3cnc(OC)nc32)c1,inactive,–
Cc1cccc(CSCCNC(=O)c2ccc(N(C)S(=O)(=O)c3ccccc3)cc2)c1,0.562 µM (active),–
Nc1nc2c(C(=O)NCc3cccs3)nnn2c2cccc(Cl)c12,–,12.5% [at 11.4 µM]
CN(Cc1ccco1)c1ncnc2ccc(-c3ccoc3)cc12,–,-10.5% [at 2.29 µM]
CN(C)c1ccc(-c2nccc(NCc3cccs3)n2)cc1,–,-21.1% [at 2.29 µM]
COc1c(N2CCN(C(=S)Nc3ccc(F)cc3)C(C)C2)c(F)cc2c(=O)c(C(=O)O)cn(C3CC3)c12 (stereo not given),inactive,–

Compound,AC50,"activity, negative = inhibition"
Cc1ccccc1-n1c(=O)cc(N2CC(C)OC(C)C2)[nH]c1=O (stereo not given),inactive,–
CON(C)C(=O)c1nnc2c3ccccc3n(S(=O)(=O)c3ccc(C)cc3)c2n1,–,12.1% [at 11.4 µM] and -11.7% [at 11.4 µM]
Cc1ccc2nc(SCC(=O)NCc3cccs3)c(C#N)cc2c1,inactive,–
CCOC(=O)c1c(NC(=O)C2C3CCC(O3)C2C(=O)O)sc(C)c1-c1ccc(C)cc1 (stereo not given),inactive,–
COn1c(SCc2ccc(C)cc2C)nc2ccccc2c1=O,0.282 µM (active),–
CC1(C)CC(=O)c2cnc(N)nc2C1,inactive,–
COc1ccccc1CNCCCCCCNCCCCCCCCNCCCCCCNCc1ccccc1OC,inactive,–
CC(=O)Nc1ccc(NC2=Nc3ccccc3N3C2=Nc2c(c(C)nn2-c2ccccc2)C3c2ccccc2)cc1 (stereo not given),1.78 µM (active),–
CC1=CC(=O)CC(C)(C)[C@]1(O)/C=C\C(C)=C\C(=O)O,–,9.93% [at 11.4 µM]
O=S(=O)(NCCNC/C=C\c1ccc(Br)cc1)c1cccc2cnccc12,inactive,–
FC(F)(F)c1nc(-c2ccncc2)ncc1-c1nnnn1-c1ccccc1,2.82 µM (active),–
Nn1nnc2ccccc21,inactive,–
CC(CCc1ccccc1)NC(=O)/C=C/c1ccccc1 (stereo not given),7.08 µM (active),–
Cc1ccc(NC(=S)Nc2ccc(Br)cc2)cc1,inactive,–
C=CC[C@@H]1C=C[C@H](ON=C(C)C)[C@H](CO)O1,–,12% [at 11.4 µM]
COc1ccc(C[C@H](N)C(=O)N[C@@H]2[C@H](O)[C@H](n3cnc4c(N(C)C)ncnc43)O[C@@H]2CO)cc1,inactive,–
COCCNc1nc(-c2ccccc2Cl)nc2ccccc12,–,0.695% [at 2.29 µM]
COCCn1c(=O)c(-c2cccc(C#N)c2)nc2cnc(Oc3ccccc3)nc21,7.94 µM (active),–
O=[N+]([O-])C1=CC=C2C(=NC3(CCCCC3)N2O)C1=NC1CCCCC1,3.55 µM (active),–
Cc1[nH]n(C(C)(C)C)c(=O)c1Sc1ccc(Cl)cc1,12.6 µM (active),–
O=C(CCN1C(=O)c2ccccc2C1=O)Oc1ccc2ccccc2c1,inactive,–
Cc1ccc(S(=O)(=O)Nc2ccccc2C(=O)c2ccc(C)c(C)c2)cc1,–,5.56% [at 11.4 µM]

Compound,AC50,"activity, negative = inhibition"
COc1ccc(NC(=O)N2CC3(CCN(C(=O)c4ccc(OC)cc4)CC3)C2)cc1,inactive,–
CCCC[C@@H]1C[C@H]1C(NC(=O)c1cccnc1)c1ccc(-c2ccccc2)cc1 (stereo not given in full),5.01 µM (active),–
O=C(c1cc(Br)ccc1O)c1cc(Br)ccc1O,0.1 µM (active),–
O=C(c1ccco1)N1CCC2(CC1)CCN(c1ccc(-c3ccccc3)cc1)CC2,inactive,–
O=S(=O)(c1ccccc1)N1N=C(c2cccs2)CC1c1ccc(Br)cc1 (stereo not given),1.41 µM (active),–
CCN(CC)CC[n+]1ccc2c(C)c3[nH]c4ccccc4c3c(C)c2c1,–,3.85% [at 11.4 µM]
COc1ccc(Oc2ncc3nc(-c4cc(F)cc(F)c4)c(=O)n(C)c3n2)cc1,inactive,–
CCOC(=O)c1ccc(NC(=O)COc2ccccc2OC)cc1,17.8 µM (active),–
CCOc1ccc(OCc2ccc(C(=O)N3CCc4ccccc4C3)o2)cc1,5.01 µM (active),–
O=C(c1ccncc1)N1CCC2(CCCN(C(c3ccccc3)c3ccccc3)C2)CC1,5.01 µM (active),–
Clc1ccccc1NN(Cc1ccncc1)c1ccccc1Cl,1.58 µM (active),–
CN(C)C(=O)c1ccc(-c2nccc(NCc3cccs3)n2)cc1,–,10.6% [at 2.29 µM]
COc1ccc(CNC(=O)c2csc(Cc3ccc(OC)cc3)n2)cc1,10 µM (active),–
CN(C)CCCN1CCC2(CCC(C(C)(C)C)CC2)CC1,–,13% [at 11.4 µM]
C[C@@]1(C(NC(=O)c2cccs2)c2ccc(-c3ccccc3)cc2)C[C@H]1C1CCCCC1 (stereo not given in full),inactive,–
Cc1nc(N=Nc2cc(S(=O)(=O)O)ccc2S(=O)(=O)O)c(COP(=O)(O)O)c(C=O)c1O,inactive,–
O=C(O)[C@@H](O)[C@@H](O)[C@H](O)[C@H](O)CO,–,0.915% [at 11.4 µM]
CCn1c(-c2nonc2NC(=O)c2ccccc2)nc2ccccc21,0.501 µM (active),–
O=C(NCCc1ccc(Cl)cc1)Nc1cccc(Cl)c1,3.98 µM (active),–
